Measurements reported in PubChem BioAssay (Tox21).
Results filed as inconclusive are left out. Active and inactive are the calls of the source. Calls come from the whole dose curve; as a rule, active = well fitted cell-killing curve with a large enough effect in the repeat runs; inconclusive = weak or mixed curves, or effect the other way; inactive = no such curve, though single readings can be large or run the other way.

Experiment: qHTS assay to identify small molecule antagonists of the progesterone receptor (PR) signaling pathway - cell viability counter screen (AID 1346798); note: nearly all actives have a fitted effect of over 50% in size
Conditions: PR-UAS-bla HEK293T viability, CellTiter-Glo luminescence, 16 h; series mostly up to 92.4 µM; activity change, negative = cytotoxicity: at the top concentration
Text: National Center for Advancing Translational Sciences [NCATS]
NIH Chemical Genomics Center [NCGC]
U.S. Environmental Protection Agency [EPA]
National Institutes of Environmental Health Sciences [NIEHS]
National Toxicology Program [NTP]
U.S. Food and Drug Administration [FDA]
Progesterone receptor (PR), a nuclear hormone receptor, plays an important role in development, metabolic homeostasis and reproduction. It is activated by the steroid hormone progesterone. Endocrine disrupting chemicals (EDCs) and their interactions with steroid hormone receptors like PR causes disruption of normal endocrine function. To identify the compounds that inhibit PR signaling, a PR-UAS-bla GripTite cell line i.e. PR-UAS-bla HEK293T (Invitrogen, Carlsbad, CA, USA) containing a beta-lactamase reporter gene under the control of an UAS response element was used to screen Tox21 10K compound library. The cytotoxicity of the Tox21 compound library against the PR-bla cell line was tested in parallel by measuring the cell viability using CellTiter-Glo assay in the same wells.
Tox21 Assay Protocol Summary:
PR-UAS-bla HEK293T cells were dispensed at 3,000 cells/4 uL of assay medium containing 2% charcoal stripped FBS per well into black wall/clear-bottom 1536-well plates using a Multidrop Combi (ThermoFisher Scientific, Waltham, MA) dispenser. After the assay plates were incubated at a 37C and 5% CO2 for 4 hr, 23 nL of compounds dissolved in DMSO, positive controls or DMSO only was transferred to the assay plate by a Pintool station (Kalypsys, San Diego, CA), followed by addition of 1 uL of R5020 in assay medium using a Flying Reagent Dispenser (FRD, Aurora Discovery, San Diego, CA). The plates were incubated at 37C and 5% CO2 for 16 hr. Then 1 uL of LiveBLAzer B/G FRET substrate was added using a Flying Reagent Dispenser, the plates were incubated at room temperature for 2 hours, and fluorescence intensity was measured by an Envision plate reader (PerkinElmer, Shelton, CT). For cell viability readout that measures cytotoxicity, 4 uL/well of CellTiter-Glo reagent was added into the assay plates using a FRD. After 30 min incubation at room temperature, the luminescence intensity in the plates was measured using a ViewLux (PerkinElmer) plate reader.
% is set by controls: 0 for no effect and ±100 for the full control effect; potency is the fitted concentration of half-maximal effect.

Compound | activity change, negative = cytotoxicity | Potency
CCc1ccccc1C | -6.88% (inactive) | 
N#Cc1ccc(O)cc1 | -6.19% (inactive) | 
N#Cc1c(-c2ccc(Cl)cc2)[nH]c(C(F)(F)F)c1Br |  | 4.33 µM (active)
N#CSCSC#N |  | inactive
CC(C)OC(=O)C(O)(c1ccc(Cl)cc1)c1ccc(Cl)cc1 | 10.4% (inactive) | 
O=C(NC(=O)c1c(F)cccc1F)Nc1cc(Cl)c(OC(F)(F)C(F)F)c(Cl)c1 | -14.2% (inactive) | 
CCOP(=S)(OCC)OC(Cl)C(Cl)(Cl)Cl (stereo not given) | -3.22% (inactive) | 
CCOCn1c(-c2ccc(Cl)cc2)c(C#N)c(Br)c1C(F)(F)F |  | 12.2 µM (active)
CC(Cl)CN(C)C (stereo not given) | -7.64% (inactive) | 
CN(C)[C@@H]1C(=O)C(C(N)=O)=C(O)[C@@]2(O)C(=O)C3=C(O)c4c(O)ccc(Cl)c4[C@@](C)(O)[C@H]3C[C@@H]12 | 14.3% (inactive) | 
COS(=O)(=O)c1ccc(C)cc1 | -0.222% (inactive) | 
c1ccc2c(c1)OCC(C1=NCCN1)O2 (stereo not given) | 24.9% [at 42.5 µM] (inactive) | 
c1ccc(Nc2ccc3ccccc3c2)cc1 |  | inactive
CCOC(=O)CC(=O)CCl | -21.4% (inactive) | 
COP(=O)(CCC(=O)NCO)OC | -3.76% (inactive) | 
COc1ccc(OC)c(CC(C)N)c1 (stereo not given) | -3.13% (inactive) | 
ClC1=C(Cl)C2(Cl)C3C(Cl)C(Cl)CC3C1(Cl)C2(Cl)Cl (stereo not given) | -28.8% (inactive) | 
N#C/C=C/c1ccccc1 | -6.27% (inactive) | 
Cc1cc(SCc2sc(-c3ccc(C(F)(F)F)c(F)c3)nc2C)ccc1OCC(=O)O |  | 19.3 µM (active)
CCc1cc(C)cc(CC)c1-c1c(OC(=O)C(C)(C)C)n2n(c1=O)CCOCC2 | 2.55% (inactive) | 

Compound | activity change, negative = cytotoxicity | Potency
CCCCOCN(C(=O)CCl)c1c(CC)cccc1CC | 3.03% (inactive) | 
CC1(C)CN=C(NN=C(/C=C/c2ccc(C(F)(F)F)cc2)/C=C/c2ccc(C(F)(F)F)cc2)NC1 |  | 38.6 µM (active)
CCOC(=O)C1(c2ccccc2)CCN(CCC(C#N)(c2ccccc2)c2ccccc2)CC1 | 5.44% [at 42.5 µM] (inactive) | 
COc1ccc(OC)c(C=O)c1 | -1.87% (inactive) | 
ClC1=C(Cl)[C@]2(Cl)[C@@H]3[C@@H](Cl)[C@@H](Cl)C[C@@H]3[C@@]1(Cl)C2(Cl)Cl | -17.4% (inactive) | 
ClCCN1CCOCC1 | -6.9% (inactive) | 
COc1ccc(/C(=C/C(=O)N2CCOCC2)c2ccc(Cl)cc2)cc1OC | -14.3% (inactive) | 
Fc1cccc(Cl)c1CCl | 1.27% (inactive) | 
CC(=[OH+])/C=C(/C)[O-].CC(=[OH+])/C=C(\C)[O-].CC(=[OH+])/C=C(\C)[O-].[Al] | 2.33% (inactive) | 
CCOC(=O)c1ccccc1S(=O)(=O)NC(=O)Nc1nc(Cl)cc(OC)n1 | -13.6% (inactive) | 
Oc1ccc2ccc3cccc4ccc1c2c34 | 7.16% (inactive) | 
ClC1=C(Cl)[C@]2(Cl)[C@@H]3[C@@H](Cl)[C@H](Cl)C[C@@H]3[C@@]1(Cl)C2(Cl)Cl | -8.33% (inactive) | 
C[C@@H](Oc1ccc(Cl)cc1Cl)C(=O)O | -13.1% (inactive) | 
Oc1ccccc1Br | -1.89% (inactive) | 
CSCCCN=C=S | -9.68% (inactive) | 
Clc1ccc(CCC(Cn2ccnc2)Sc2c(Cl)cccc2Cl)cc1 (stereo not given) |  | 11.9 µM (active)
FC(Cl)(Cl)Cl | -7.32% (inactive) | 
CC(C)CBr | -8.35% (inactive) | 
CC1CCC(C(C)C)C(OC(=O)c2ccccc2N)C1 (stereo not given) |  | 60.3 µM (active)
COc1cc(N)c(Cl)cc1C(=O)NC1CN2CCC1CC2 (stereo not given) | -6.22% [at 42.5 µM] (inactive) | 
